# PubChem BioAssay (NCI)
# About 79,000 compounds went through this panel and 15% of them were active in at least one assay; those are over-represented in the sample as a whole. A number with no mark means an inactive call. The source made the active and inactive calls. Rule as the data show it: active = growth inhibition above about 70%; inactive = the rest.
# Experiments:
# [1] = NCI Yeast Anticancer Drug Screen. Data for the rad52 strain (AID 147);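 also: 0% = growth of vehicle-treated control cultures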; settings: S. cerevisiae rad52 mutant growth inhibition, active compounds read high
# Outline: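 Vehicle-treated cultures served as the reference for growth inhibition of compound-exposed yeast bearing a DNA repair mutation.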
# [2] = NCI Yeast Anticancer Drug Screen. Data for the wt1 strain (AID 149);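 also: 0% = growth of vehicle-treated wt1 cultures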; settings: S. cerevisiae wt1 strain (SPY 50644) growth inhibition, active compounds read high
# Outline: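 Compounds are added to wt1 yeast cultures. Growth is then measured. Inhibition is expressed relative to vehicle-treated controls.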
# [3] = NCI Yeast Anticancer Drug Screen. Data for the rad50EPP+ strain (AID 151);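 also: 0% = growth of vehicle-treated control cultures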; settings: S. cerevisiae rad50 mutant strain, active compounds read high
# Outline: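 In this screen, rad50EPP+ yeast were exposed to compounds. Growth inhibition was scored against vehicle-treated controls.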
# [4] = NCI Yeast Anticancer Drug Screen. Data for the mgt1 strain (AID 153); settings: S. cerevisiae mgt1 mutant growth inhibition, active compounds read high
# Outline: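 mgt1 strain exposed; growth vs vehicle control recorded as inhibition.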
# [5] = NCI Yeast Anticancer Drug Screen. Data for the rad50 strain (AID 155);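 also: 0% = growth of vehicle-only cultures of the same strain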; settings: S. cerevisiae rad50 strain growth inhibition, active compounds read high
# Outline: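 Inhibition values express reduced yeast growth in compound-treated cultures relative to vehicle-treated controls.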
# [6] = NCI Yeast Anticancer Drug Screen. Data for the mec2-1 strain (AID 157); settings: S. cerevisiae mec2-1 strain, active compounds read high
# Outline: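 Vehicle-treated cultures served as reference for growth inhibition of compound-exposed mec2-1 yeast.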
# [7] = NCI Yeast Anticancer Drug Screen. Data for the rad14 strain (AID 159);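 also: 0% = growth of vehicle-treated control cultures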; settings: S. cerevisiae rad14 strain growth inhibition, active compounds read high
# Outline: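 A mutant yeast strain defective in DNA damage repair is treated with compound; inhibition of its growth is scored against untreated, vehicle-exposed cultures.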
# [8] = NCI Yeast Anticancer Drug Screen. Data for the sgs1 mgt1 strain (AID 161);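 also: 0% = growth of cultures given vehicle only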; settings: S. cerevisiae sgs1 mgt1 strain, active compounds read high
# Outline: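 Test agents were incubated with a DNA-repair-mutant yeast strain. Growth was then read and compared against vehicle-treated controls.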
# [9] = NCI Yeast Anticancer Drug Screen. Data for the CLN2oe strain (AID 163);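 also: 0% = growth of vehicle-only control cultures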; settings: S. cerevisiae CLN2oe strain, active compounds read high
# Outline: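 Inhibition relative to vehicle-treated yeast is reported. Cells: strain with genetic alteration in cell-cycle control, grown with compound.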
# [10] = NCI Yeast Anticancer Drug Screen. Data for the cln2 rad14 strain (AID 165);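 also: 0% = growth equal to vehicle treated cultures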; settings: S. cerevisiae cln2 rad14 strain, active compounds read high
# Outline: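 Each compound was tested on cln2 rad14 yeast. Inhibition of growth was calculated against vehicle-exposed controls.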
# [11] = NCI Yeast Anticancer Drug Screen. Data for the bub3 strain (AID 167); settings: S. cerevisiae bub3 mutant strain, active compounds read high
# Outline: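 Steps: expose the mutant yeast strain to compound; grow alongside vehicle-treated cultures; measure growth; express inhibition against the vehicle cultures.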
# [12] = NCI Yeast Anticancer Drug Screen. Data for the wt2 strain (AID 169);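 also: 0% = growth of vehicle-treated yeast cultures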; settings: S. cerevisiae wt2 strain growth inhibition, active compounds read high
# Outline: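 Inhibition of yeast growth was determined after compound treatment, normalised to controls receiving only vehicle.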
# [13] = NCI Yeast Anticancer Drug Screen. Data for the mlh1 strain (AID 171);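 also: 0% = growth of vehicle-treated control cultures of the same strain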; settings: S. cerevisiae mlh1 strain growth inhibition, active compounds read high
# Outline: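 Vehicle-normalised growth inhibition of a repair- or checkpoint-altered yeast strain following compound treatment.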
# [14] = NCI Yeast Anticancer Drug Screen. Data for the sgs1 strain (AID 173);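 also: 0% = growth of vehicle-only control cultures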; settings: S. cerevisiae sgs1 mutant, active compounds read high
# Outline: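 Screen format: yeast with repair or checkpoint alterations, compound exposure, growth read relative to vehicle.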
# [15] = NCI Yeast Anticancer Drug Screen. Data for the mlh1 rad18 strain (AID 175); settings: S. cerevisiae mlh1 rad18 strain growth inhibition, active compounds read high
# Outline: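 Vehicle-treated cultures served as the reference for growth inhibition in a yeast strain carrying DNA damage repair alterations exposed to each compound.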
# [16] = NCI Yeast Anticancer Drug Screen. Data for the rad18 strain (AID 177); settings: S. cerevisiae rad18 mutant growth inhibition, active compounds read high
# Outline: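 Test articles were incubated with altered yeast defective in DNA damage repair. Results are given as inhibition of growth versus vehicle.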
# [17] = at 5.0 µM (retest, dose inferred, filed as 0.5)
# [18] = at 50.0 µM (retest, dose inferred, filed as 5.0)
smiles,measurement,setting,value
O=S(=O)(NNc1ccccc1)c1ccccc1,growth inhibition,[1]; at 1.2 µM,-1%
same,growth inhibition,[1]; at 3.7 µM,4%
same,growth inhibition,[1]; at 11.0 µM,15%
same,growth inhibition,[1]; at 33.0 µM,62%
same,growth inhibition,[1]; at 100.0 µM,97% (active)
same,growth inhibition,[2]; at 1.2 µM,-1%
same,growth inhibition,[2]; at 3.7 µM,-1%
same,growth inhibition,[2]; at 11.0 µM,4%
same,growth inhibition,[2]; at 33.0 µM,11%
same,growth inhibition,[2]; at 100.0 µM,45%
same,growth inhibition,[3]; at 1.2 µM,-1%
same,growth inhibition,[3]; at 3.7 µM,1%
same,growth inhibition,[3]; at 11.0 µM,14%
same,growth inhibition,[3]; at 33.0 µM,71% (active)
same,growth inhibition,[3]; at 100.0 µM,94% (active)
same,growth inhibition,[4]; at 1.2 µM,-3%
same,growth inhibition,[4]; at 3.7 µM,-1%
same,growth inhibition,[4]; at 11.0 µM,8%
same,growth inhibition,[4]; at 33.0 µM,14%
same,growth inhibition,[4]; at 100.0 µM,82% (active)
same,growth inhibition,[5]; at 1.2 µM,4%
same,growth inhibition,[5]; at 3.7 µM,18%
same,growth inhibition,[5]; [17],-20%
same,growth inhibition,[5]; at 11.0 µM,27%
same,growth inhibition,[5]; at 33.0 µM,60%
same,growth inhibition,[5]; [18],16%
same,growth inhibition,[5]; at 50.0 µM,73.5% (active)
same,growth inhibition,[5]; at 100.0 µM,95% (active)
same,growth inhibition,[6]; at 1.2 µM,-6%
same,growth inhibition,[6]; at 3.7 µM,-5%
same,growth inhibition,[6]; [17],-12%
same,growth inhibition,[6]; at 11.0 µM,-3%
same,growth inhibition,[6]; at 33.0 µM,26%
same,growth inhibition,[6]; [18],15%
same,growth inhibition,[6]; at 50.0 µM,19.1%
same,growth inhibition,[6]; at 100.0 µM,92% (active)
same,growth inhibition,[7]; at 1.2 µM,-2%
same,growth inhibition,[7]; at 3.7 µM,3%
same,growth inhibition,[7]; at 11.0 µM,8%
same,growth inhibition,[7]; at 33.0 µM,18%
same,growth inhibition,[7]; at 100.0 µM,44%
same,growth inhibition,[8]; [17],0%
same,growth inhibition,[8]; [18],9%
same,growth inhibition,[8]; at 50.0 µM,36.6%
same,growth inhibition,[9]; at 1.2 µM,0%
same,growth inhibition,[9]; at 3.7 µM,-1%
same,growth inhibition,[9]; at 11.0 µM,5%
same,growth inhibition,[9]; at 33.0 µM,34%
same,growth inhibition,[9]; at 100.0 µM,85% (active)
same,growth inhibition,[10]; [17],-44%
same,growth inhibition,[10]; [18],-3%
same,growth inhibition,[10]; at 50.0 µM,16.1%
same,growth inhibition,[11]; at 1.2 µM,-4%
same,growth inhibition,[11]; at 3.7 µM,-7%
same,growth inhibition,[11]; [17],-4%
same,growth inhibition,[11]; at 11.0 µM,1%
same,growth inhibition,[11]; at 33.0 µM,45%
same,growth inhibition,[11]; [18],23%
same,growth inhibition,[11]; at 50.0 µM,11.7%
same,growth inhibition,[11]; at 100.0 µM,93% (active)
same,growth inhibition,[12]; at 1.2 µM,-2%
same,growth inhibition,[12]; at 3.7 µM,-1%
same,growth inhibition,[12]; at 11.0 µM,2%
same,growth inhibition,[12]; at 33.0 µM,16%
same,growth inhibition,[12]; at 100.0 µM,67%
same,growth inhibition,[13]; at 1.2 µM,-5%
same,growth inhibition,[13]; at 3.7 µM,-3%
same,growth inhibition,[13]; at 11.0 µM,-2%
same,growth inhibition,[13]; at 33.0 µM,14%
same,growth inhibition,[13]; at 100.0 µM,74% (active)
same,growth inhibition,[14]; at 1.2 µM,-1%
same,growth inhibition,[14]; at 3.7 µM,-1%
same,growth inhibition,[14]; at 11.0 µM,6%
same,growth inhibition,[14]; at 33.0 µM,34%
same,growth inhibition,[14]; at 100.0 µM,90% (active)
same,growth inhibition,[15]; [17],-25%
same,growth inhibition,[15]; [18],51%
same,growth inhibition,[15]; at 50.0 µM,54.5%
same,growth inhibition,[16]; at 1.2 µM,-1%
same,growth inhibition,[16]; at 3.7 µM,3%
same,growth inhibition,[16]; at 11.0 µM,22%
same,growth inhibition,[16]; at 33.0 µM,47%
same,growth inhibition,[16]; at 100.0 µM,91% (active)
CCCCCCCCCCCCCCCCCCN(C)C(COC)COP(=O)([O-])OCC[N+](C)(C)C (stereo unspecified),growth inhibition,[1]; at 1.2 µM,-58%
same,growth inhibition,[1]; at 3.7 µM,-67%
same,growth inhibition,[1]; at 11.0 µM,95% (active)
same,growth inhibition,[1]; at 33.0 µM,97% (active)
same,growth inhibition,[1]; at 100.0 µM,97% (active)
same,growth inhibition,[2]; at 1.2 µM,-34%
same,growth inhibition,[2]; at 3.7 µM,-56%
same,growth inhibition,[2]; at 11.0 µM,98% (active)
same,growth inhibition,[2]; at 33.0 µM,99% (active)
same,growth inhibition,[2]; at 100.0 µM,98% (active)
same,growth inhibition,[3]; at 1.2 µM,-33%
same,growth inhibition,[3]; at 3.7 µM,63%
same,growth inhibition,[3]; at 11.0 µM,97% (active)
same,growth inhibition,[3]; at 33.0 µM,98% (active)
same,growth inhibition,[3]; at 100.0 µM,98% (active)
same,growth inhibition,[4]; at 1.2 µM,14%
same,growth inhibition,[4]; at 3.7 µM,8%
same,growth inhibition,[4]; at 11.0 µM,98% (active)
same,growth inhibition,[4]; at 33.0 µM,99% (active)
same,growth inhibition,[4]; at 100.0 µM,98% (active)
same,growth inhibition,[5]; at 1.2 µM,-24%
same,growth inhibition,[5]; at 3.7 µM,-11%
same,growth inhibition,[5]; [17],1%
same,growth inhibition,[5]; at 11.0 µM,97% (active)
same,growth inhibition,[5]; at 33.0 µM,98% (active)
same,growth inhibition,[5]; [18],98% (active)
same,growth inhibition,[5]; at 50.0 µM,73.6% (active)
same,growth inhibition,[5]; at 100.0 µM,98% (active)
same,growth inhibition,[6]; at 1.2 µM,-48%
same,growth inhibition,[6]; at 3.7 µM,-46%
same,growth inhibition,[6]; [17],12%
same,growth inhibition,[6]; at 11.0 µM,97% (active)
same,growth inhibition,[6]; at 33.0 µM,98% (active)
same,growth inhibition,[6]; [18],99% (active)
same,growth inhibition,[6]; at 50.0 µM,23.9%
same,growth inhibition,[6]; at 100.0 µM,98% (active)
same,growth inhibition,[7]; at 1.2 µM,-69%
same,growth inhibition,[7]; at 3.7 µM,-78%
same,growth inhibition,[7]; at 11.0 µM,96% (active)
same,growth inhibition,[7]; at 33.0 µM,98% (active)
same,growth inhibition,[7]; at 100.0 µM,97% (active)
same,growth inhibition,[8]; [17],3%
same,growth inhibition,[8]; [18],2%
same,growth inhibition,[8]; at 50.0 µM,85.8% (active)
same,growth inhibition,[9]; at 1.2 µM,-39%
same,growth inhibition,[9]; at 3.7 µM,-44%
same,growth inhibition,[9]; at 11.0 µM,97% (active)
same,growth inhibition,[9]; at 33.0 µM,98% (active)
same,growth inhibition,[9]; at 100.0 µM,98% (active)
same,growth inhibition,[10]; [17],13%
same,growth inhibition,[10]; [18],-70%
same,growth inhibition,[10]; at 50.0 µM,8.85%
same,growth inhibition,[11]; at 1.2 µM,-23%
same,growth inhibition,[11]; at 3.7 µM,-40%
same,growth inhibition,[11]; [17],14%
same,growth inhibition,[11]; at 11.0 µM,98% (active)
same,growth inhibition,[11]; at 33.0 µM,98% (active)
same,growth inhibition,[11]; [18],10%
same,growth inhibition,[11]; at 50.0 µM,85.2% (active)
same,growth inhibition,[11]; at 100.0 µM,98% (active)
same,growth inhibition,[12]; at 1.2 µM,-41%
same,growth inhibition,[12]; at 3.7 µM,-55%
same,growth inhibition,[12]; at 11.0 µM,97% (active)
same,growth inhibition,[12]; at 33.0 µM,98% (active)
same,growth inhibition,[12]; at 100.0 µM,98% (active)
same,growth inhibition,[13]; at 1.2 µM,-34%
same,growth inhibition,[13]; at 3.7 µM,-54%
same,growth inhibition,[13]; at 11.0 µM,97% (active)
same,growth inhibition,[13]; at 33.0 µM,98% (active)
same,growth inhibition,[13]; at 100.0 µM,98% (active)
same,growth inhibition,[14]; at 1.2 µM,-64%
same,growth inhibition,[14]; at 3.7 µM,-64%
same,growth inhibition,[14]; at 11.0 µM,97% (active)
same,growth inhibition,[14]; at 33.0 µM,98% (active)
same,growth inhibition,[14]; at 100.0 µM,98% (active)
same,growth inhibition,[15]; [17],16%
same,growth inhibition,[15]; [18],98% (active)
same,growth inhibition,[15]; at 50.0 µM,50%
same,growth inhibition,[16]; at 1.2 µM,-64%
same,growth inhibition,[16]; at 3.7 µM,-24%
same,growth inhibition,[16]; at 11.0 µM,97% (active)
same,growth inhibition,[16]; at 33.0 µM,98% (active)
same,growth inhibition,[16]; at 100.0 µM,98% (active)
